Records with an inconclusive call do not appear. The source made the active and inactive calls. Unless noted, calls follow the shape of the dose curve; as a rule, active = well fitted curve in the direction sought with a large enough effect in the repeat runs; inconclusive = weak or mixed curves; inactive = no such curve, though single readings can be large; an effect the other way counts as inactive or inconclusive.
How the values were obtained:
[1] = qHTS assay to identify small molecule HDAC inhibitors - cell viability counter screen (AID 1259365); also: series mostly up to about 92 µM; nearly all actives have a fitted effect of over 50% in size
In short: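 CellTiter-Glo luminescence (30 min, room temperature) reported viability after a 2 h compound exposure at 37 C. Cells: wild-type HCT-116, 1,500 per well, seeded the night before.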

[2] = qHTS assay to identify small molecule agonists of the sonic hedgehog signaling (Shh) pathway - cell viability counter screen (AID 1259366); also: nearly all actives have a fitted effect of over 50% in size
In short: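 Cytotoxicity counter screen: CellTiter-Fluor reagent added after 23 h compound exposure, then 1 h at 37C and fluorescence read. Cells were 3T3 Gli1-Luc, seeded 2,000 per well and dosed 4 h post-plating.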

[3] = qHTS assay to identify small molecule antagonists of the sonic hedgehog signaling (Shh) pathway - cell viability counter screen (AID 1259367); also: nearly all actives have a fitted effect of over 55% in size
In short: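 Cytotoxicity was assessed in parallel with Shh reporter activity by measuring live-cell protease fluorescence (CellTiter-Fluor) in NIH/3T3 cells stably carrying Gli1-Luc, treated with compound under conditioned medium stimulation for 23 hr plus 1 hr reagent incubation.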

[4] = qHTS assay to identify small molecule agonists of the sonic hedgehog signaling (Shh) pathway (AID 1259368; calls by dose curve;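 also: NIH/3T3-derived 3T3Gli1-Luc cells carrying a stable Gli1-driven firefly luciferase reporter; series mostly up to about 92 µM; nearly all actives have a fitted effect of over 15% in size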)
In short: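 Hedgehog pathway agonism scored by increased firefly luciferase luminescence in 3T3Gli1-Luc cells treated 24 hr at 37 C; detection used a 30 min room-temperature reagent incubation.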

[5] = qHTS assay to identify small molecule antagonists of the sonic hedgehog signaling (Shh) pathway (AID 1259369; calls by dose curve; also: nearly all actives have a fitted effect of over 45% in size)
In short: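 NIH/3T3 stable Gli1-Luc clone, 2,000 cells/well, 4hr settle; cpd + conditioned medium 24hr; Luc reagent 30min RT; luminescence.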

[6] = molecular target: Estrogen receptor beta (Homo sapiens) (UniProt Q92731); test: qHTS assay to identify small molecule agonists of the estrogen receptor beta (ER-beta) signaling pathway (AID 1259377; active = well fitted activation curve with a large enough effect in the signal ratio in the repeat runs, not every such curve was filed as active; the % refers to the signal ratio)
Estrogen receptor beta (Homo sapiens), sequence (Q92731 whole entry, looked up): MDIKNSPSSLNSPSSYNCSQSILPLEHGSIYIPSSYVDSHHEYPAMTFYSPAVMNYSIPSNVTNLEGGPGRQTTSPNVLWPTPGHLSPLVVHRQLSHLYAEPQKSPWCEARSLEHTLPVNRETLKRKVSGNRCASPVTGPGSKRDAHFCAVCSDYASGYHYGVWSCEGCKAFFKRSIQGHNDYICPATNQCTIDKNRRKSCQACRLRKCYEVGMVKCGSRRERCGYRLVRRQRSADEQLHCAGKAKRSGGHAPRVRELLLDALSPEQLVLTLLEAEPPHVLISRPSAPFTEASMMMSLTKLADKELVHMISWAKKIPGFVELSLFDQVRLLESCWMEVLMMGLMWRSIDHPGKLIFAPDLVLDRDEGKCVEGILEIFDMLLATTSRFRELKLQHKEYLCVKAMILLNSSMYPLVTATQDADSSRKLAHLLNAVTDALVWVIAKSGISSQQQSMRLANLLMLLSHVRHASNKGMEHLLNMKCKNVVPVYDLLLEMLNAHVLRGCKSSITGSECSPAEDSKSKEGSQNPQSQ
In short: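 Ratiometric beta-lactamase FRET read-out came after 2 h substrate loading at room temperature. It followed 16 h compound treatment at 37C of GripTite HEK293T cells carrying a UAS-bla reporter, plated in 2% charcoal-stripped FBS medium.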

[7] = molecular target: Estrogen receptor beta (Homo sapiens) (UniProt Q92731); test: qHTS assay to identify small molecule antagonists of the estrogen receptor beta (ER-beta) signaling pathway (AID 1259378; active = well fitted inhibition curve with a large enough effect in the signal ratio in the repeat runs, not every such curve was filed as active; the % refers to the signal ratio)
In short: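 ER-beta-UAS-bla HEK293T (GripTite) cells in 2% charcoal-stripped FBS medium were preincubated 6 hr at 37C, dosed with compound, then stimulated with 1 nM E2 (final) for 16 hr; beta-lactamase reporter read by B/G FRET fluorescence after 2 hr substrate loading.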

[8] = qHTS assay to identify small molecule agonists of the androgen receptor (AR) signaling pathway in the presence of an antagonist - cell viability counter screen (AID 1259379);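 also: MDA-kb2 human breast cancer cells carrying an MMTV luciferase reporter; series mostly up to about 92 µM; nearly all actives have a fitted effect of over 25% in size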
In short: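 MDA-kb2 viability measured by CellTiter-Fluor fluorescence in the same wells as the luciferase signal; nilutamide 3.0uM final; 15-point compound titration; 16 hr at 37C.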

[9] = qHTS assay to identify small molecule agonists of the estrogen receptor beta (ER-beta) signaling pathway - cell viability counter screen (AID 1259380); also: nearly all actives have a fitted effect of over 30% in size
In short: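 Measured: luminescence from CellTiter-Glo after 30 min at room temperature, added to wells already read for the LiveBLAzer FRET reporter (2 hr substrate); ER-beta-UAS-bla HEK293T cells had 16 hr compound treatment at 37C, 5% CO2.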

[10] = molecular target: Androgen receptor (Homo sapiens) (UniProt P10275); test: qHTS assay to identify small molecule agonists of the androgen receptor (AR) signaling pathway in the presence of an antagonist (AID 1259381; calls by dose curve; also: nearly all actives have a fitted effect of over 15% in size)
Androgen receptor (Homo sapiens), sequence (P10275 whole entry, looked up): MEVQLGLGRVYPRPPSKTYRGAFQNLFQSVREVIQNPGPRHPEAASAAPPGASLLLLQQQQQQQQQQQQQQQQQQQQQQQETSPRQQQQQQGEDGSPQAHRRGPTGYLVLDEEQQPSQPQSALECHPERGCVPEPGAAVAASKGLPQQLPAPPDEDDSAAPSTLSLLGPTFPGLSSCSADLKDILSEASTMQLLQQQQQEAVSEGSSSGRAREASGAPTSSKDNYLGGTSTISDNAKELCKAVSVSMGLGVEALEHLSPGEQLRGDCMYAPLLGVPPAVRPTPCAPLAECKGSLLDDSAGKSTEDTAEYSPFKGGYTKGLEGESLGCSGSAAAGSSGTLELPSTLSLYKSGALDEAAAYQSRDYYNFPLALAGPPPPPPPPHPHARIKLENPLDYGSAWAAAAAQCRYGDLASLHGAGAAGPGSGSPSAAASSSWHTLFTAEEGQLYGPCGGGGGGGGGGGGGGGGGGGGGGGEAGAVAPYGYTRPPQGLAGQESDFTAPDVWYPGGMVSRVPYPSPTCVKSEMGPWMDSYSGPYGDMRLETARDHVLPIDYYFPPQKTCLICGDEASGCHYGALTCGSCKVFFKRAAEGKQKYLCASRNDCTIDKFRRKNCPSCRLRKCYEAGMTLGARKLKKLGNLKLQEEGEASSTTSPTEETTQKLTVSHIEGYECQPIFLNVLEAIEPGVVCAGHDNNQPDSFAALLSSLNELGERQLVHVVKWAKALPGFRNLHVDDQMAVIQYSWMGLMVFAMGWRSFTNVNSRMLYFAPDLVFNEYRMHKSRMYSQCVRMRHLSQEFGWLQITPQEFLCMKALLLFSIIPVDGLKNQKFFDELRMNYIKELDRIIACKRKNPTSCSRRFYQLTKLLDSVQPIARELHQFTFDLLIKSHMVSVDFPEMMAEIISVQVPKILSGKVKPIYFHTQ
In short: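 Luminescent ONE-Glo read, 30min at room temperature, follows 16hr compound exposure (15 concentrations) of MDA-kb2 cells at 37C, 0% CO2, with nilutamide added at 3.0uM final.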
% is scaled to controls: 0 for no effect and ±100 for the full control effect.

CCCCCCCCCCCCCCCC(=O)OC
inactive: activity change, negative = cytotoxicity [1] -1.77% [at 19 µM] | viability change, negative = cytotoxic [2] 4.58% [at 19 µM] | viability change, negative = cytotoxic [3] -2.31% [at 19 µM] | activity change [4] 0.811% [at 18.9 µM] | activity change, negative = inhibition [5] 21.4% [at 19 µM] | activation [6] -1.46% [at 19 µM] | activity, negative = inhibition [7] 3.6% [at 19 µM] | activity change, negative = cytotoxicity [8] 0.0056% [at 19 µM] | activity change, negative = cytotoxicity [9] 4.05% [at 19 µM]

Cc1ccc(N)nc1
inactive: outcome [1] | outcome [2] | outcome [3] | outcome [4] | Potency [5] | Potency [6] | outcome [7] | outcome [8] | Potency [9] | outcome [10]

COc1cc(OC)cc(OC)c1
inactive: outcome [1] | outcome [2] | outcome [3] | outcome [4] | Potency [5] | Potency [6] | outcome [7] | outcome [8] | Potency [9] | outcome [10]

C=CCCCCCCCCOC(C)=O
inactive: outcome [1] | outcome [2] | outcome [3] | outcome [4] | Potency [5] | Potency [6] | outcome [7] | outcome [8] | Potency [9]

CC/C=C/CCCCCCCCCCOC(C)=O
inactive: outcome [1] | outcome [2] | outcome [3] | outcome [4] | Potency [5] | Potency [6] | outcome [7] | outcome [8] | Potency [9]

C=CC(C)(CCC=C(C)C)OC(=O)C(C)C (stereo not given)
inactive: outcome [1] | outcome [2] | outcome [3] | outcome [4] | Potency [5] | Potency [6] | outcome [7] | outcome [8] | Potency [9]

CCCCc1ccc(Cl)cc1
inactive: outcome [1] | outcome [2] | outcome [3] | outcome [4] | Potency [5] | Potency [6] | outcome [7] | outcome [8] | Potency [9]

CC(C)C(C)C
inactive: outcome [1] | outcome [2] | outcome [3] | outcome [4] | Potency [5] | Potency [6] | outcome [7] | outcome [8] | Potency [9]

NNC(=O)OCc1ccccc1
inactive: outcome [1] | outcome [2] | outcome [3] | outcome [4] | Potency [5] | Potency [6] | outcome [7] | outcome [8] | Potency [9] | outcome [10]

Cc1cc(=O)oc2cc(O[C@@H]3SC[C@@H](O)[C@H](O)[C@H]3O)ccc12
inactive: outcome [1] | outcome [2] | outcome [3] | outcome [4] | Potency [5] | Potency [6] | outcome [7] | outcome [8] | Potency [9] | outcome [10]

CC(O)C(CO)C(C)O (stereo not given)
inactive: outcome [1] | outcome [2] | outcome [3] | outcome [4] | Potency [5] | Potency [6] | outcome [7] | outcome [8] | Potency [9] | outcome [10]

O=C(O)Cc1c(Cl)ccc(Cl)c1Cl
inactive: outcome [1] | outcome [2] | outcome [3] | outcome [4] | Potency [5] | Potency [6] | outcome [7] | outcome [8] | Potency [9]

CCOC(=O)CN1CCCC1=O
inactive: outcome [1] | outcome [2] | outcome [3] | outcome [4] | Potency [5] | Potency [6] | outcome [7] | outcome [8] | Potency [9]

CCc1ccc(CC)cc1
inactive: outcome [1] | outcome [2] | outcome [3] | outcome [4] | Potency [5] | Potency [6] | outcome [7] | outcome [8] | Potency [9]

O=C1CCCc2c(O)cccc21
inactive: outcome [1] | outcome [2] | outcome [3] | outcome [4] | Potency [5] | outcome [8] | Potency [9] | outcome [10]

O=c1c(O)c(O)c1=O
inactive: outcome [1] | outcome [2] | outcome [3] | outcome [4] | Potency [5] | outcome [8] | Potency [9]

O=C(O)Cc1ccccc1Oc1ccc(Cl)cc1Cl
inactive: outcome [1] | outcome [2] | outcome [3] | outcome [4] | Potency [5] | outcome [8] | Potency [9]

O=Cc1ccc(C(=O)O)cc1
inactive: outcome [1] | outcome [2] | outcome [3] | outcome [4] | Potency [5] | outcome [8] | Potency [9]

C[C@H]1COc2c(C3(N)CC3)c(F)cc3c(=O)c(C(=O)O)cn1c23
inactive: outcome [1] | outcome [2] | outcome [3] | outcome [4] | Potency [5] | outcome [7] | outcome [8]

CC(=O)Nc1ccc(S(=O)(=O)Nc2cc(C)on2)cc1
inactive: outcome [1] | outcome [2] | outcome [3] | outcome [4] | Potency [5] | outcome [8] | Potency [9]

Nc1cc(S(=O)(=O)O)ccc1O
inactive: outcome [1] | outcome [2] | outcome [3] | outcome [4] | Potency [5] | outcome [8] | Potency [9] | outcome [10]

COC(=O)N/N=C/c1c[n+]([O-])c2ccccc2[n+]1[O-]
inactive: outcome [1] | outcome [2] | outcome [3] | outcome [4] | Potency [5] | outcome [8] | Potency [9]

C=CCn1cc[n+](C)c1
inactive: outcome [1] | outcome [2] | outcome [3] | outcome [4] | Potency [5] | outcome [7] | outcome [8] | Potency [9]

CC(C)(O)CCCC1=CCC(C=O)CC1 (stereo not given)
inactive: outcome [1] | outcome [2] | outcome [3] | outcome [4] | Potency [5] | outcome [8] | Potency [9]

CC(=O)c1ccc2ccc3ccccc3c2c1
inactive: outcome [1] | outcome [2] | outcome [3] | outcome [4] | Potency [5] | outcome [8]

O=P(O)(O)C(O)(Cc1cccnc1)P(=O)(O)O
inactive: outcome [1] | outcome [2] | outcome [3] | outcome [4] | Potency [5] | outcome [8] | Potency [9]

COC(=O)c1ccc(NC(C)=O)cc1OC
inactive: outcome [1] | outcome [2] | outcome [3] | outcome [4] | Potency [5] | outcome [8] | Potency [9] | outcome [10]
